# E coli Lon inh = inhibitors of E. coli Lon protease, primary screen, biochemical, fluorescence polarization; P0A9M0; purified E. coli Lon protease; inhibition, % at 7.94 µM; actives 0.42% (n = 360,000); in the data active = inhibition above about 13%, passing the limit was not always enough;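 also: 0% = enzyme with probe and DMSO and 100% = no enzyme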
# PAFAH1B2 inh = PAFAH1B2 enzyme inhibitors, primary screen, biochemical, fluorescence polarization, human. Platelet-activating factor acetylhydrolase IB subunit alpha2 (Homo sapiens), P68402. inhibition, % at 3.39 µM. recombinant PAFAH1B2, FP-rhodamine activity probe. actives 1.2% (n = 340,000);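 active = inhibition above the mean of all tested compounds plus 3 SD, cut at about 24% in these data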;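 also: 0% = enzyme with DMSO and 100% = wells lacking PAFAH1B2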
# Target sequence (P68402 whole entry, looked up): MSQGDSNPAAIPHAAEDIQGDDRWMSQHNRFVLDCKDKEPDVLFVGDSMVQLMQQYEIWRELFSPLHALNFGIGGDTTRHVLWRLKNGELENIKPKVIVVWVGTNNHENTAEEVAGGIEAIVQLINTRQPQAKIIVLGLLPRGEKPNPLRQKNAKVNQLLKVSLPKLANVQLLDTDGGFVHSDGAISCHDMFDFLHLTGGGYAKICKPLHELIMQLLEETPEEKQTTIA
# PAFAH1B3 inh = PAFAH1B3 enzyme inhibitors, primary screen, biochemical, fluorescence polarization, human; inhibition, % at 3.39 µM; recombinant PAFAH1B3, FP-rhodamine probe; actives 0.28% (n = 340,000); Platelet-activating factor acetylhydrolase IB subunit alpha1 (Homo sapiens), Q15102;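 active = inhibition above the screen-wide average of all tested compounds plus 3 SD, cut at about 25% in these data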;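 also: 0% = enzyme with DMSO only and 100% = wells lacking PAFAH1B3 protein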
# Target sequence (Q15102 whole entry, looked up): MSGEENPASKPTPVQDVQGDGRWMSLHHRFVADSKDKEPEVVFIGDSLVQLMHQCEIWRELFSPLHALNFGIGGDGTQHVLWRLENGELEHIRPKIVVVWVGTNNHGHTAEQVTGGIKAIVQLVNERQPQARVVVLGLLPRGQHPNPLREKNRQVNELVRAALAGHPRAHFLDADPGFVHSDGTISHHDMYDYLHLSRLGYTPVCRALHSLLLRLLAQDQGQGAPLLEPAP
# PAFAH2 FP inh = PAFAH2 enzyme inhibitors, primary screen, biochemical, fluorescence polarization, human | recombinant PAFAH2, FP-rhodamine activity probe | inhibition, % at 3.39 µM | actives 0.99% (n = 340,000) | AID 492956, 2010;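 active = inhibition above the mean over all tested compounds plus 3 SD, cut at about 30% in these data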;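 also: inhibitors block probe labeling of enzyme so polarization drops; 0% = enzyme with DMSO and 100% = wells lacking PAFAH2 protein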
# Rin1 Abl inh = inhibitors of Rin1-Abl protein binding, primary screen, biochemical, TR-FRET. inhibition, % at 7.35 µM. Tyrosine-protein kinase ABL1 (Homo sapiens) + Ras and Rab interactor 1 (Homo sapiens), …. actives 0.4% (n = 360,000); in the data active = inhibition above about 5%, passing the limit was not always enough
# pPAFAH inh = pPAFAH enzyme inhibitors, primary screen, biochemical, fluorescence polarization, human. recombinant pPAFAH, FP-rhodamine probe fluorescence polarization. inhibition, % at 3.39 µM. actives 1.5% (n = 330,000);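 active = inhibition above the mean inhibition across the screen plus 3 SD, cut at about 25% in these data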;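 also: inhibitors block binding of the rhodamine activity-based probe so polarization drops; 0% = enzyme with DMSO and 100% = wells lacking pPAFAH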
# Active calls of the source: *; nt = no result given. Compounds with a hit are over-represented: about 3.1% of the library has one in this group of screens.
SMILES,E coli Lon inh,PAFAH1B2 inh,PAFAH1B3 inh,PAFAH2 FP inh,Rin1 Abl inh,pPAFAH inh
CC(OC(=O)c1ccc([N+](=O)[O-])o1)C(=O)Nc1nc(-c2ccc(F)c(F)c2)cs1 (stereo unspecified),7,-1,1,0,-2,nt
CCOc1ccc(S(=O)(=O)Nc2cccc(C(=O)NCC(c3ccco3)N3CCCC3)c2)cc1 (stereo unspecified),0,5,9,2,0,1
CCCCN(Cc1ccc(C(=O)N[C@H](C(=O)O)C(C)C)cc1)C(=O)C(c1ccccc1)c1ccccc1,-3,4,-1,5,1,0
COc1ccc(/C=C2/C(=O)N(c3ccccc3)N=C2C)cc1,7,nt,nt,nt,8.1*,-3
COc1ccc(N(C(=O)CNC(=O)c2ccco2)C(C(=O)NC2CCCCC2)c2ccco2)cc1 (stereo unspecified),2,26*,11,9,2,8
CC(C)(C)C(=O)NC(=S)Nc1cc(C(F)(F)F)ccc1N1CCOCC1,0,7,13,4,-2,33*
O=C(C1CC(=O)N(c2ccc(F)cc2)C1)N1CCCCCC1 (stereo unspecified),1,0,-4,4,1,4
COc1ccc(C2c3ccc(O)cc3Oc3ncn4nc(-c5ccncc5)nc4c32)cc1OC (stereo unspecified),-9,-22,-20,-30,-1,-2
S=C1NCCOCCNC(=S)NCCOCCOCCN1,-2,-3,0,6,3,26*
CN(C)c1ncnc2c1ncn2[C@H]1CN(Cc2ccco2)C[C@@H](CO)O1,-4,nt,nt,nt,-2,nt
COc1ccc2c(c1)O[C@@H](c1cccc(C(F)(F)F)c1)[C@H](O)C2=O,nt,6,13,71*,nt,5
CN(CCc1ccccc1)C(=O)c1ccc(NC(=O)Cc2ccc(NC(=O)C3CCCN(C(=O)C4CCC4)C3)cc2)cc1 (stereo unspecified),10,7,8,-5,3,nt
O=C1CC2(CCN(S(=O)(=O)c3ccccc3F)CC2)Oc2ccccc21,-13,7,4,2,-3,4
N=C1/C(=C/c2ccc(OCc3ccccc3)cc2)C(=O)N=C2SC(CC(=O)N3CCOCC3)=NN12,-5,28*,-2,-2,2,9
O=C(O)COc1ccc(-c2nc(-c3ccccc3)c(-c3ccccc3)[nH]2)cc1,-2,8,10,8,4,13
Cc1ccc(NC(=O)C2C3C=CC(O3)C2C(=O)O)c(C)c1 (stereo unspecified),-3,-1,3,-1,4,9
COc1ccc(OC)c(CCNC(=O)c2ccc(CS(=O)(=O)c3ccc(Br)cc3)o2)c1,-4,27*,7,7,-3,3
Cn1cccc1CC(=O)NNC(=O)Nc1ccccc1F,-1,2,11,9,2,4
O=C(C[C@@H]1C/C=C\C[C@@H](Cc2ccc(F)cc2)C(=O)OC[C@@H]2CCCN2C1=O)NCCO,6,47*,4,3,2,0
O=C(NC1CCOC1=O)c1ccccc1 (stereo unspecified),2,6,20,0,0,nt
COc1cc(C(=O)NCC(c2cccs2)N2CCOCC2)ccc1OCc1ccccc1 (stereo unspecified),-13,nt,nt,nt,-1,nt
COc1ccc(NC(=O)C23CC4CC(CC(Cl)(C4)C2)C3)cc1S(=O)(=O)N1CCOCC1,-5,27*,7,1,4,7
CCN(c1ccc(OCC(=O)OCC(=O)Nc2ccc(F)c(F)c2F)cc1)S(=O)(=O)c1ccccc1,16,40*,5,4,-2,2
O=C(CSc1ccc(F)cc1)NC(=O)NCc1ccccc1,24,28*,5,8,-7,6
O=S1(=O)CCOC[C@H](CC2CCCCC2)N1Cc1cccc(F)c1,9,24*,2,2,2,1
SMILES,E coli Lon inh,PAFAH1B2 inh,PAFAH1B3 inh,PAFAH2 FP inh,Rin1 Abl inh,pPAFAH inh
C#CCOCCOCCOCCNc1nc(N2CCN(C(=O)[C@H]([C@@H](C)CC)n3cc([C@@H](N)Cc4ccc(O)cc4)nn3)CC2)nc(N2CCN(C(=O)[C@H](Cc3ccc(O)cc3)n3cc([C@@H](N)CC(C)C)nn3)CC2)n1,-10,-8,4,-8,8,2
CCCCCCN(C(=O)CCCCCN1C(=O)NC(c2ccc(-c3ccccc3)cc2)C(C(=O)OCc2ccccc2)=C1C)C(C)C(=O)NCCCC (stereo unspecified),nt,nt,nt,nt,nt,28*
CCOc1ccc2[nH]c3ncccc3c(=O)c2c1,26,-2,-1,6,-7,2
CC(C)(CC1(C)NC(=O)NC1=O)OCc1ccccc1 (stereo unspecified),1,5,-1,-2,1,nt
COc1cc(/C=C2\SC(=O)N(CC(=O)Nc3cccc(C)c3)C2=O)cc([N+](=O)[O-])c1O,-2,nt,nt,nt,-1,nt
[O-][n+]1onc2c1CCC(=N/O)/C2=N\Nc1ccccc1,nt,nt,nt,nt,nt,41*
O=C(O)C1(c2ccccc2)CCN(S(=O)(=O)c2ccc(F)c(F)c2)CC1,8,27*,5,-10,1,-2
Cn1c(CNC(=O)c2ccc(Cl)cc2)nnc1SCC(=O)Nc1sc2c(c1C#N)CCCC2,-1,26*,3,-1,1,4
Cc1ccc(S(=O)(=O)Nc2ccccc2-c2ccccc2NS(=O)(=O)c2ccc(C)cc2)cc1,1,59*,-6,10,-2,25*
Cc1ccc(NS(=O)(=O)c2cc([N+](=O)[O-])ccc2NNC(=S)Nc2cccc(Cl)c2)c(C)c1,-13,41*,-12,10,0,22
CCOC(=O)c1cc2c(ccn2C)n1CC(=O)N1CCCC(C)C1 (stereo unspecified),3,1,2,-8,4,6
O=C(Nc1ccc(F)cc1)Nc1ccccc1NS(=O)(=O)c1cccs1,-2,15,-1,2,0,2
CC(C)NC(=O)Cn1nnc(-c2ccccc2)c1COc1ccc2ccccc2c1,-3,nt,nt,nt,3,nt
COc1ccc(-c2cc3ccccc3oc2=O)cc1NC(=O)c1ccc([N+](=O)[O-])o1,-2,4,2,6,1,25*
CN1CCN(c2ccc(CNC(=O)C3(C)Cc4c(-c5ccccc5)ccnc4O3)cc2)CC1 (stereo unspecified),-15,nt,nt,nt,-1,nt
COc1ccc2oc(C(=O)N3CCN(S(=O)(=O)c4c(C)c(C)cc(C)c4C)CC3)c(C)c2c1,0,1,9,-4,0,nt
O=C(Oc1ccc(-c2ccccc2)cc1)c1ccco1,2,32*,9,6,2,nt
Cc1cccc(C(=O)NCC(=O)OCC(=O)NC2CCCCCCC2)c1,-2,3,7,1,-3,13
Cc1csc(SCC(=O)Nc2nc3ccccc3s2)n1,-8,-1,4,5,0,-6

# Compound activity deposited in PubChem BioAssay by The Scripps Research Institute Molecular Screening Center.
